# Test results: the supplement of paper PMC8253809
# Tests used:
# Test in all cases: growth inhibition (% activity, log2 RLU normalised to DMSO / staurosporine); higher = more growth inhibition
# Conditions in all cases: 33 µM
# DIPGX29 = system: DIPGX29 (H3.3 K27M diffuse intrinsic pontine glioma line)
# In short: (§1)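 For each approved drug, the growth-inhibition value is the replicate median of per-plate normalised CellTiter-Glo data. Luminescence was log2-transformed and expressed as % activity between solvent and positive control wells. Drugs were applied in triplicate at a single final concentration of about 33 μM for 7 days at 37 °C, 5% CO2 to pHGG cell lines and H9-derived neural stem cells.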
# DIPGX37 = system: DIPGX37 (H3.3 K27M diffuse intrinsic pontine glioma line)
# In short: as §1
# DIPGX7 = system: DIPGX7 (H3.3 K27M diffuse intrinsic pontine glioma line)
# In short: as §1
# DIPGX9 = system: DIPGX9 (diffuse intrinsic pontine glioma line)
# In short: as §1
# HGGX39 = system: HGGX39 (paediatric high-grade glioma line)
# In short: as §1
# HGGX6 = system: HGGX6 (H3.3 G34R paediatric high-grade glioma line)
# In short: as §1
# HNSC = system: HNSC
# In short: as §1
# SUDIPGIV = system: SUDIPGIV (diffuse intrinsic pontine glioma line)
# In short: as §1
# SUDIPGVI = system: SUDIPGVI (diffuse intrinsic pontine glioma line)
# In short: as §1
# SUDIPGXIII = system: SUDIPGXIII (diffuse intrinsic pontine glioma line)
# In short: as §1
SMILES,growth inhibition (DIPGX29) [%],growth inhibition (DIPGX37) [%],growth inhibition (DIPGX7) [%],growth inhibition (DIPGX9) [%],growth inhibition (HGGX39) [%],growth inhibition (HGGX6) [%],growth inhibition (HNSC) [%],growth inhibition (SUDIPGIV) [%],growth inhibition (SUDIPGVI) [%],growth inhibition (SUDIPGXIII) [%]
CCN1CCN(C(=O)N[C@@H](C(=O)N[C@@H]2C(=O)N3[C@@H]2SC(C)(C)[C@@H]3C(=O)O)c2ccccc2)C(=O)C1=O,-0.286,0.221,-0.734,-1.09,-0.282,0.186,-1.83,-0.166,0.068,-11.8
CC(=O)O[C@@]12CO[C@@H]1C[C@H](O)[C@@]1(C)C(=O)[C@H](O)C3=C(C)[C@@H](OC(=O)[C@H](O)[C@@H](NC(=O)OC(C)(C)C)c4ccccc4)C[C@@](O)([C@@H](OC(=O)c4ccccc4)[C@H]21)C3(C)C,8.91,8.27,8.76,19.3,24.5,15.8,55.1,21.6,8.93,6.64
Clc1ccccc1CN1CCc2sccc2C1,1.5,3.08,2.39,2.4,4.15,0.755,1.29,0.722,3.23,1.33
CO[C@H]1O[C@@H]2O[C@@]3(C)CC[C@H]4[C@H](C)CC[C@@H]([C@H]1C)[C@@]24OO3,0.229,0.466,1.37,2.08,3.99,5.37,3.37,13.7,1.25,14.3
[O-][n+]1cccc(CO)c1,-0.666,1.68,-0.893,-0.317,0.747,0.543,-0.142,-0.682,-0.214,2.91
CCCCCCCCCC(=O)NC1C(Oc2c3cc4cc2Oc2ccc(cc2Cl)C(OC2OC(CO)C(O)C(O)C2NC(C)=O)C2NC(=O)C(NC(=O)C4NC(=O)C4NC(=O)C(Cc5ccc(c(Cl)c5)O3)NC(=O)C(N)c3ccc(O)c(c3)Oc3cc(O)cc4c3)c3ccc(O)c(c3)-c3c(OC4OC(CO)C(O)C(O)C4O)cc(O)cc3C(C(=O)O)NC2=O)OC(CO)C(O)C1O (stereo not given),-0.31,0.115,0.155,0.4,-1.12,-0.793,0.958,-1.1,0.462,2.06
COC(=O)/C=C/C(=O)OC,-1.63,0.743,-0.432,-0.334,0.42,-3.26,6.49,-2.1,-1,1.57
CCCCCCCCCCC[C@@H](C[C@@H]1OC(=O)[C@H]1CCCCCC)OC(=O)[C@H](CC(C)C)NC=O,-2.1,-1.45,-1.06,-1.8,-0.97,0.864,-6.06,-1.86,-3.34,0.12
CC1(C)O[C@@H]2C[C@H]3[C@@H]4CCC5=CC(=O)C=C[C@]5(C)[C@@]4(F)[C@@H](O)C[C@]3(C)[C@]2(C(=O)CO)O1,1.92,0.771,-0.242,4.15,2.88,0.928,-2.22,-0.618,1.71,0.942
CC(=O)Oc1ccccc1C(=O)O,0.978,2.47,1.52,1.57,2.08,4,0.311,-1.34,2.68,-16
COc1ccc([C@@H]2Sc3ccccc3N(CCN(C)C)C(=O)[C@@H]2OC(C)=O)cc1,-1.14,-1.86,0.795,-0.923,-2.92,-0.0969,-0.232,-1.32,-1.92,0.713
CCN(CC)C(=O)C1(c2ccccc2)CC1CN (stereo not given),0.721,0.301,0.852,0.846,0.86,2.42,1.54,1.15,2.57,0.599
O=c1[nH]cc(F)c(=O)[nH]1,5.88,-2.07,2.93,10.5,5.4,7.93,25.3,14.4,4.5,2.68
C[C@@]12C[C@@]3(O)O[C@@H](O1)[C@]1(COC(=O)c4ccccc4)[C@H]3C[C@@]12O[C@@H]1O[C@H](CO)[C@@H](O)[C@H](O)[C@H]1O,-0.664,0.987,-0.876,1.21,-0.682,1.84,-1.36,-1.25,0.677,-13.1
Nc1ccc(O)c(C(=O)O)c1,0.36,1.83,0.431,2.63,1.1,1.6,2.49,0.538,1.92,-1.01
Cc1cc2nc3c(=O)[nH]c(=O)nc-3n(C[C@H](O)[C@H](O)[C@H](O)CO)c2cc1C,-1.75,2.89,0.461,-0.233,2.78,-1.29,6.98,4.43,2.29,1.1
CN(C)CCCN1c2ccccc2CCc2ccccc21,-0.201,2.87,0.728,1.54,6.76,3.35,3.17,2.4,-0.367,2.4
CC(=O)O[C@]1(C(C)=O)CC[C@H]2[C@@H]3C[C@H](C)C4=CC(=O)C=C[C@]4(C)[C@@]3(F)[C@@H](O)C[C@@]21C,1.69,3.28,0.393,5.69,4.16,-1.08,0.0126,-1.42,3.88,1.16

SMILES,growth inhibition (DIPGX29) [%],growth inhibition (DIPGX37) [%],growth inhibition (DIPGX7) [%],growth inhibition (DIPGX9) [%],growth inhibition (HGGX39) [%],growth inhibition (HGGX6) [%],growth inhibition (HNSC) [%],growth inhibition (SUDIPGIV) [%],growth inhibition (SUDIPGVI) [%],growth inhibition (SUDIPGXIII) [%]
CC[C@@H]1/C=C(\C)C[C@H](C)C[C@H](OC)[C@H]2O[C@@](O)(C(=O)C(=O)N3CCCC[C@H]3C(=O)O[C@H](/C(C)=C/[C@@H]3CC[C@H](Cl)[C@H](OC)C3)[C@H](C)[C@@H](O)CC1=O)[C@H](C)C[C@@H]2OC,1.37,4.05,3.83,5.36,7.81,2.73,8.07,5.69,5.28,5.19
Cc1ccc(-c2cc(C(F)(F)F)nn2-c2ccc(S(N)(=O)=O)cc2)cc1,0.436,-3.87,-0.904,0.265,-0.617,-1.39,0.519,-5.64,1.64,0.102
COc1cc2nc(N3CCN(C(=O)c4ccco4)CC3)nc(N)c2cc1OC,7.72,-2.22,1.17,3.48,-0.781,18.9,-0.602,-3.54,-4.38,-1.72
CC/C(=C(\c1ccccc1)c1ccc(OCCN(C)C)cc1)c1ccccc1,7.72,1.28,12.1,3.63,11.1,10.5,21,7.38,5.56,2.99
Cc1cccc(C)c1NC(=O)C1CCCCN1C (stereo not given),0.788,0.607,-0.12,0.0719,1.51,1.22,-1.45,-0.501,1.09,1.48
Cc1onc(-c2c(Cl)cccc2Cl)c1C(=O)N[C@@H]1C(=O)N2[C@@H]1SC(C)(C)[C@@H]2C(=O)O,1.78,1.6,0.879,0.739,2.25,1.63,-0.363,1.41,2.27,-0.796
CC1Cc2ccccc2N1NC(=O)c1ccc(Cl)c(S(N)(=O)=O)c1 (stereo not given),-2.32,0.265,-1.54,-0.538,0.759,0.259,-4.15,-2.59,-1.16,-1.46
CN1CCN(C2=Nc3ccccc3Oc3ccc(Cl)cc32)CC1,-0.96,1.38,-0.128,1.22,6.27,-0.859,1.57,4.37,-2.03,0.859
Cc1cn([C@@H]2C[C@@H](O)[C@H](CO)O2)c(=O)[nH]c1=O,0.778,-0.0219,0.328,-2.07,-0.771,-3.82,1.03,-0.72,-10.2,-2.27
CCCCC[C@H](O)/C=C/[C@H]1[C@H](O)CC(=O)[C@@H]1CCCCCCC(=O)O,1.8,0.835,1.87,1.68,3.82,4.44,0.983,2.69,1.52,0.878
COc1ccc(CN2CCN(C(c3ccc(F)cc3)c3ccc(F)cc3)CC2)c(OC)c1OC,3.37,4.29,2.14,3.16,7.88,4.43,7.5,2.85,3.72,-11.1
CCCCc1ncc(/C=C(\Cc2cccs2)C(=O)O)n1Cc1ccc(C(=O)O)cc1,-0.827,0.563,-1.23,-0.197,0.41,0.268,-1.62,-1.58,0.0226,-13.9
CN(C)CCCN1c2ccccc2Sc2ccc(C(F)(F)F)cc21,1.07,1.48,0.326,0.717,3.34,0.498,-0.762,2.79,0.329,-5.35
CC1(C)[C@@H](OC(=O)CCC(=O)O)CC[C@]2(C)[C@H]3C(=O)C=C4[C@@H]5C[C@@](C)(C(=O)O)CC[C@]5(C)CC[C@@]4(C)[C@]3(C)CC[C@@H]12,-0.0896,-1.93,-0.476,-0.36,1.22,-0.666,0.455,-0.927,2.1,0.0653
CSc1ccc2c(c1)N(CCC1CCCCN1C)c1ccccc1S2 (stereo not given),1.58,0.408,-0.0552,-0.344,2.69,-0.282,7.39,0.193,-0.552,0.0949
Cc1cc(C(C)(C)C)cc(C)c1CC1=NCCN1,-3.84,-1.44,-1.4,-2.83,-0.405,-4.11,2.45,0.0122,-2.26,-0.432
Nc1cccc2c1CN(C1CCC(=O)NC1=O)C2=O (stereo not given),0.182,0.237,4.3,2.15,4.65,4.94,4.5,1.6,2.41,-0.527
CCOC(=O)OC(C)OC1=C(C(=O)Nc2ccccn2)N(C)S(=O)(=O)c2ccccc21 (stereo not given),-0.868,0.235,-2.67,-1.56,-0.486,-1.42,-2.72,-2.47,-3.26,-1.05
